Screens as filed in PubChem BioAssay.
Hits are enriched below; roughly 4.6% of the tested compounds scored in any of these assays.
D1 PAM = Potentiators of Human D1 Dopamine Receptor: qHTS; potentiation, % at 10 µM; 360,000 tested, 0.036% active; HEK293 TREx D1 cells, calcium flux, dopamine EC20 potentiation; D(1A) dopamine receptor (Homo sapiens), P21728; in the data active means potentiation above about 30%; further: 0% is about no effect
Target sequence (P21728 whole entry, looked up): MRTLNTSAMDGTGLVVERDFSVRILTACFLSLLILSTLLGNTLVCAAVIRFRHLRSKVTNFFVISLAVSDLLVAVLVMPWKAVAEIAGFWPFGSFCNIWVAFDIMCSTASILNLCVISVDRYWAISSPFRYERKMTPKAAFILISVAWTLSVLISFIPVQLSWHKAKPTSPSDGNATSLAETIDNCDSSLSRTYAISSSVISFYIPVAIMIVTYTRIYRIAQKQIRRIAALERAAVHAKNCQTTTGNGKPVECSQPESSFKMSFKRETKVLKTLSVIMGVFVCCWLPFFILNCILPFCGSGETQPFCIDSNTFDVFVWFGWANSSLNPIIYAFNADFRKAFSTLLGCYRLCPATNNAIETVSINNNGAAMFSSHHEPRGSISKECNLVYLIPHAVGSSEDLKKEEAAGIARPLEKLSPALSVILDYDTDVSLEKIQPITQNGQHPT
TRHR agonist = qHTS for Small Molecule Agonists and Allosteric Enhancers of Human TRH Receptor: Primary Screen for Agonists | Thyrotropin-releasing hormone receptor (Homo sapiens), P34981 | TRHR cells, calcium flux fluo-8, FDSS agonist mode | 360,000 tested, 0.18% active | activation, % at 2 µM; further: 0% is about no effect
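Agonist-mode FDSS calcium read (Ex 480/Em 530, 1 s cycles) in 1536-well TRHR cells with fluo-8 dye, after 10-cycle baseline and 23 nL compound addition; TRH at EC20 (10 nM final) added afterwards for the enhancer phase.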
D1 antag = Antagonist of Human D 1 Dopamine Receptor: qHTS; HEK293 TREx D1 cells, calcium flux, dopamine EC80; active compounds read low; AID 504652, 2011; D(1A) dopamine receptor (Homo sapiens), P21728; 360,000 tested, 3.2% active; activity change, negative = inhibition, % at 10 µM; in the data active means activity change below about -30%; further: on the % scale 0 is the no-effect control and ±100 the full control effect
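Using tetracycline-induced force-coupled D1 Hek293 cells and a calcium dye, signals were followed for 180 s after compound, then for 180 s after EC80 dopamine, to detect inhibitors.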
TRHR enhancer = qHTS for Small Molecule Agonists and Allosteric Enhancers of Human TRH Receptor: Primary Screen for Enhancers; Thyrotropin-releasing hormone receptor (Homo sapiens), P34981; TRHR cells, fluo-8 calcium fluorescence, EC20 TRH enhancement; enhancement, % at 2 µM; 360,000 tested, 0.66% active; in the data active means enhancement above about 30%; further: 0% is about no effect
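TRHR-expressing cells loaded with fluo-8 calcium dye were read kinetically (ex 480/em 530) during compound addition, then stimulated with an EC20 of TRH (10 nM final). Enhancement of the Gq-mediated intracellular calcium response was scored.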
D1 ag = Allosteric Agonists of the Human D1 Dopamine Receptor: qHTS | D(1A) dopamine receptor (Homo sapiens), P21728 | HEK293 T-REx D1 cells, calcium flux, agonist mode | activation, % at 2 µM | 360,000 tested, 1% active; further: 0% is about no effect
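Tetracycline-induced HEK293 TREx D1 cells, force-coupled to calcium signalling, were dye-loaded with a no-wash calcium kit. Compound was pin-added after a 10 s baseline. Fluorescence was read kinetically at 1 cycle/s for 180 s, with calcium rises flagged as agonism.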
An asterisk follows results filed as active; . = no result given. Unless noted, no stated cut-off is given here; in the data, active means activation above about 30%; inactive means the rest.

SMILES	D1 PAM	TRHR agonist	D1 antag	TRHR enhancer	D1 ag
COc1cc(C(=O)NC(=S)Nc2ccc3c(c2)OCO3)cc(OC)c1OC	-5	0	-35*	3	0
CN1CCN(C2=Cc3ccccc3Sc3cc(F)c(Cl)cc32)CC1	-10	1	-70*	7	8
Cc1ccc(-c2nnn(CC(=O)N(Cc3cccs3)C(C(=O)NCC3CCCO3)c3ccco3)n2)o1 (stereo unspecified)	-9	-1	-48*	-2	14
Cc1cccc(S(=O)(=O)N2CCN(Cc3ccc4c(c3)OCO4)CC2)c1	-11	-1	-34*	3	2
COc1ccccc1N1CCN(S(=O)(=O)c2ccccc2F)CC1	9	0	-32*	-2	16
COc1ccc(-n2c(SCC(=O)NCc3ccccc3)nc3n[nH]c(C)c3c2=N)cc1	3	-1	-16	-1	2
CCOC(=O)Cc1sc(N)nc1C	6	1	-22	-2	2
Cc1c(Cl)ccc2sc(N3CCN(C(=O)CS(=O)(=O)c4ccccc4)CC3)nc12	-4	0	.	1	49*
O=S(=O)(c1ccc2[nH]c3c(c2c1)CCCCC3)N1CCN(c2ccccc2)CC1	-4	1	1	6	0
CCOc1ccc(S(=O)(=O)Nc2cccc(OC)c2)c2cccnc12	-4	-1	18	-3	0
Cc1nn(C(C)C(=O)NCCCN2CCCC2)c(=O)c2nn(-c3ccccc3)c(C)c12 (stereo unspecified)	-9	-1	5	5	4
CCOc1ccc(OCc2cccc(C(=O)N3CCCCCC3)c2)cc1	-6	0	-21	-5	10
CC(C)NC(=O)CCCc1c[nH]c2ccccc12	-5	0	-13	33*	3
COc1ccc(C(=O)Oc2ccc(/C=N/NC(=O)Cc3ccc([N+](=O)[O-])cc3)cc2)cc1	-8	-1	-32*	1	2
CCc1nn(CC(=O)NCCCN(CC(C)C)CC(C)C)c(=O)c2cc3sc(C)cc3n12	-7	0	9	27	3
Cc1ccc(OCc2ccc(C(=O)NNC(=S)NCC3CCCO3)o2)c([N+](=O)[O-])c1 (stereo unspecified)	-1	-1	5	-4	2
CCCNC(=O)CSc1ccc(S(=O)(=O)N2CCCCC2)cn1	-1	0	-11	-1	2
COc1ccc(C(=O)/C=C/c2cn(CC(O)CN(CC(C)C)CC(C)C)c3ccccc23)cc1 (stereo unspecified)	-1	3	8	4	13
CCC(C(=O)Nc1ccc(C(=O)N2CCCC2)cc1)c1ccccc1 (stereo unspecified)	-6	4	4	3	37*
CCCCC1(C)NC(=O)N(CC(=O)Nc2cc(S(=O)(=O)N3CCOCC3)ccc2Cl)C1=O (stereo unspecified)	3	0	-9	3	0
CCN1CCN(C(=O)CS(=O)(=O)Cc2nc(-c3ccc(C)cc3)oc2C)CC1	-7	0	-31*	-2	2
Cc1c(Cl)c([N+](=O)[O-])nn1CCCC(=O)Nc1cccc(Cl)c1Cl	0	0	4	-3	3
CC(=Nc1ccc(C)cc1C)c1sc2ccccc2c1O	-6	5	-12	0	21
CCOc1ccc(S(=O)(=O)NCCC(=O)NCC(c2ccc(OC)cc2)N2CCCCC2)cc1 (stereo unspecified)	-2	0	3	12	2
CC(C(=O)N1CCCCC1)N1C(=O)c2ccccc2C1=O (stereo unspecified)	-2	-1	-5	-4	1
SMILES	D1 PAM	TRHR agonist	D1 antag	TRHR enhancer	D1 ag
CC(=O)N1CCN(Cc2ccc(Br)s2)CC1	2	0	8	30*	3
Cc1cccc(NC(=S)NC2CC3CCCC(C2)N3Cc2cccs2)c1 (stereo unspecified)	-20	2	-89*	5	13
CC(NCc1ccccc1)C1COc2ccccc2O1 (stereo unspecified)	-3	0	10	31*	2
CC1CCN(CCNC(=O)CCS(=O)(=O)c2ccc(Br)cc2)CC1	-6	0	-43*	2	1
CNS(=O)(=O)c1cccc(C(=O)OCC(=O)/C=C2/N(C)c3ccccc3C2(C)C)c1	-6	1	-43*	6	18
COc1cc(C(=O)NCCOc2ccccc2)c(Br)c(OC)c1OC	-6	-1	0	1	0
O=C(NC1CCCN(Cc2ccc(Cl)cc2)C1)c1ccnc(Cl)c1 (stereo unspecified)	-1	-2	-2	32*	-2
CCC1(c2ccccc2)NC(=O)N(CC(=O)N(CC(=O)Nc2ccccc2C(F)(F)F)Cc2ccco2)C1=O (stereo unspecified)	1	-1	-13	4	44*
COc1cc(OC)c(CN2CCC(Cc3ccccc3)CC2)cc1Br	-9	2	-43*	3	9
Cc1cccc(S(=O)(=O)Nc2cccc3c2C(=O)c2ccccc2-3)c1	2	20	3	-8	50*
Cc1cc(N2C(=O)c3ccc(C(=O)Nc4ccc(O)cc4C(=O)O)cc3C2=O)no1	-1	0	-35*	0	12
O=C(COc1ccc(/C=N/NC(=O)c2ccncc2)cc1)Nc1cccc([N+](=O)[O-])c1	-9	0	-32*	0	0
COc1cccc(C(=O)Nc2cccc(C(=O)OCc3cc(=O)n4nc(C5CC5)sc4n3)c2)c1	0	0	-8	2	6
COc1ccc(/C=C(/NC(=O)c2ccco2)C(=O)N2CCCCCC2)cc1OC	-2	0	29	15	36*
Cc1ccc(NC(=O)CCC(=O)NNC(=O)NC23CC4CC(CC(C4)C2)C3)cc1C	-3	0	-11	5	50*
Cc1ccc2[nH]c(C(=O)N3CCCC(Nc4ccc(F)cc4)C3)cc2c1 (stereo unspecified)	-8	1	-30*	4	3
CCC(C)C(NC(=O)c1ccccc1)C(=O)Nc1ccc(S(=O)(=O)Nc2cc(C)nc(C)n2)cc1 (stereo unspecified)	-1	1	-59*	-1	0
O=C(N/N=C/c1ccc([N+](=O)[O-])o1)C(=O)Nc1ccc(C(=O)O)cc1	5	1	-3	12	2
Cc1ccccc1OCCCCn1c(C2CC(=O)N(c3ccccc3Cl)C2)nc2ccccc21 (stereo unspecified)	-4	-2	-10	4	32*
COc1ccc(C(OC(=O)c2ccco2)C(=O)NC2CCCC2)cc1 (stereo unspecified)	-1	0	2	18	2
Cc1ccc2cc(NC(=O)Cc3ccccc3)ccc2n1	2	0	-7	3	1
Cc1cc(S(=O)(=O)C(CNC(=O)c2ccc(OC(C)C)cc2)c2cccs2)ccc1F (stereo unspecified)	-1	0	-74*	-6	1
CC1CN(C(=O)N2CCC(C(=O)NCc3ccccc3F)CC2)c2cc(Cl)ccc2O1 (stereo unspecified)	2	0	44	-6	12
Cc1c(NC(=O)/C(C#N)=C/c2ccc(-c3cc(Cl)ccc3Cl)o2)c(=O)n(-c2ccccc2)n1C	-9	0	-17	34*	3
